Laboratory results as given in PubChem BioAssay (NCI).
Where “and” joins values, the source holds several entries; their conditions need not be identical. Equal entries are not always repeated. This is part of a sample that, as a whole, favours compounds with a hit. Of some 79,000 tested, about 15% had one in any assay. Calls of active or inactive are those of the source. No stated cut-off is given here; in the data, active means growth inhibition above about 70%; inactive means the rest.

Test: NCI Yeast Anticancer Drug Screen. Data for the rad50 strain (AID 155);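 further: 0% = growth of vehicle-only cultures of the same strain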
Conditions: S. cerevisiae rad50 strain growth inhibition; at 50.0 µM; hits give high values
Procedure, shortened: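 A DNA repair-deficient yeast mutant serves as the test organism; compound-induced growth inhibition is calculated against vehicle-treated cells.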

Compound | growth inhibition
CC(=O)OCC(OC(C)=O)C(OC(C)=O)C(OC(C)=O)C(COC(C)=O)OC(C)=O (stereo unspecified) | -27.2% (inactive) and -22.9% (inactive) and -9.4% (inactive)
CCCCCOCC(=O)OC | -1.9% (inactive)
COC1/C=C\OC2(C)Oc3c(C)c(O)c4c(c3C2=O)C2=NC(C)(C)N(c3ccccc3)C2=C(NC(=O)/C(C)=C\C=C\C(C)C(O)C(C)C(O)C(C)C(OC(C)=O)C1C)C4=O (stereo unspecified) | 24.9% (inactive)
C/C(=C/C(=O)N1c2ccccc2CC1c1c[nH]c2ccccc12)C(=O)O (stereo unspecified) | 62.1% (inactive)
CSc1nc(C)c(C(=O)CCN2CCOCC2)s1 | 99.5% (active)
Cn1c(=S)c2[nH]c(=S)[nH]c2n(C)c1=O | 97.2% (active)
OCC(O)C(O)C(O)C(O)C(SCc1ccccc1)SCc1ccccc1 (stereo unspecified) | 9.5% (inactive) and -3.9% (inactive) and -5.4% (inactive)
CC(C)CCC(C)(C)c1cc(O)ccc1O | 98.4% (active)
CCc1c(-c2ccccc2)c(CN2CCCCC2)c2ccccn12 | -1.4% (inactive)
Clc1ccc(CN2COc3c(ccc4cccnc34)C2)c(Cl)c1 | 98.1% (active)
Cc1[nH]c2ccccc2c1/C=C1/CCCCCCC1=O | 93.8% (active)
